A number with no mark means an inactive call. Calls of active or inactive are those of the source. The rule behind the calls is not given here.
test: C difficile toxins, biochemical counterscreen, UDPG substrate absence, confirmatory dose response (AID 720650); details: series mostly up to 19.5 µM; activity change, negative = inhibition: at the top concentration

Row | SMILES | activity change, negative = inhibition | AC50
1 | CCNC(=O)C[C@H]1CC[C@@H]2[C@@H](COc3ccc(NC(C)=O)cc3C(=O)N2C)O1 | 4.3% | –
2 | COc1ccc(C(=O)NC(C(=O)NCc2ccccc2OC)C(C)C)cc1 (centres undefined) | -8.6% | –
3 | Cc1scc(C(=O)N2CCN(c3ccc(Cl)cc3)CC2)c1C | 5.76% | –
4 | CCCn1c(N)c(C(=O)COC(=O)c2cccc(S(=O)(=O)N3CCOCC3)c2)c(=O)[nH]c1=O | -15.3% | –
5 | NC(=O)CC(NC(=O)c1ccccc1)c1ccc(NCCc2ccc(F)cc2)c([N+](=O)[O-])c1 (centres undefined) | -15.4% | –
6 | C[C@H](CO)N1C[C@H](C)[C@@H](CN(C)C(=O)Nc2ccc(C(F)(F)F)cc2)Oc2c(NS(=O)(=O)c3cccs3)cccc2C1=O | – | > 39 µM
7 | O=c1[nH]c(/C=C\c2ccc(O)c(Cl)c2)nc(O)c1[N+](=O)[O-] | – | 20 µM (active)
8 | Oc1ccc(CCc2ccccn2)cc1 | – | 11.6 µM (active)
9 | Cc1cccc(NC(=O)c2ccc(N3CCOCC3)c([N+](=O)[O-])c2)n1 | -21.8% | –
10 | CC(C)CN1CCN(CC#Cc2ccccc2)CC1CCO (centres undefined) | -8.09% | –
11 | CCN(CC)CCCCN1c2ccccc2Sc2ccccc21 | – | 7.03 µM (active)
12 | Cc1ccc(-n2c(SCC(=O)O)nc3c(sc(=S)n3-c3ccc(C)c(C)c3)c2=O)cc1 | – | 13.7 µM (active)
13 | CC(=O)c1ccc(Nc2ccc(-c3ccccc3F)nn2)cc1 | – | > 39 µM
14 | COc1cc(Cn2nnc3ccccc32)ccc1O | – | 15.8 µM (active)
15 | COc1cc(C=C2CN(C)C(=O)C2=O)ccc1O | -5.77% | –
16 | C[N+]1(CCCCSc2ccc(O)cc2)CCCCC1 | – | > 39 µM
17 | CNC(=S)N/N=C/c1c(C(=O)OC)cnn1-c1ccc(F)cc1F | -6.87% | –
18 | CCc1ccc(NC(=O)c2cc(C)on2)cc1 | -14.7% | –
19 | O=C1/C(=C/c2cccnc2)SC(=NCc2ccccc2)N1Cc1ccccc1 | -7.63% | –
20 | CC(=O)Nc1ccc(NC(=O)[C@@H]2CCCN2S(=O)(=O)c2ccc3c(c2)OCCO3)cc1 | 1.41% | –

Row | SMILES | activity change, negative = inhibition | AC50
21 | O=C(CCn1c(=O)oc2cc(Cl)ccc21)Nc1ccc(O)cc1 | – | 4.49 µM (active)
22 | Cc1cc(C=C2C(=O)c3ccccc3C2=O)c(C)n1-c1ccc(C(=O)O)cc1 | – | 12 µM (active)
23 | CN1C(=O)C(c2nnc(Nc3cccc4ccccc34)s2)C2CC1(C)Oc1ccccc12 (centres undefined) | -14.1% | –
24 | CC(C)OC(=O)c1cccc(C(=O)O)n1 | 9.38% | –
25 | CCOCCCNC(=O)C1CCN(S(=O)(=O)c2c(C)noc2/C=C\c2ccc(OC)cc2)CC1 | – | inactive
26 | C=CC[C@@H](CC(=O)N(CCO)Cc1ccccc1)C(=O)NC[C@@H](OC(=O)[C@@H](CC=C)CC(=O)OC(C)(C)C)c1ccccc1 | -9.68% | –
27 | Cc1ccc(NNC(=O)c2ccno2)cc1Cl | – | 0.401 µM (active)
28 | CCOC(=O)N1CCN=C1SCc1ccc(Cl)c(Cl)c1 | -20.3% | –
29 | COc1cc2c(cc1N)-c1ccc(N)cc1C2=O | – | 1.18 µM (active)
30 | CNC(=O)N(O)C1N(/N=C/c2ccc(SC)cc2)C(=S)SC1(C)C (centres undefined) | – | > 39 µM
31 | Cc1cc(N/N=C/c2ccc(O)cc2O)nc(N2CCOCC2)n1 | – | > 39 µM
32 | O=C(COc1ccc(/C=N/NC(=O)c2ccc(O)cc2)cc1)Nc1cccc([N+](=O)[O-])c1 | -5.22% | –
33 | COc1ccc(CNC(=O)C2=CC(c3ccc(OC)cc3)=NS(=O)(=O)N2C)cc1 | -8.76% | –
34 | O=C(O)c1ccccc1NC(=O)N1C[C@H]2C[C@@H](C1)c1cccc(=O)n1C2 | -18.8% | –
35 | Cc1cccc(OCCC(=O)NCC(=O)Nc2cccc(C)c2C)c1 | – | 16.4 µM (active)
36 | Cc1ccc(/C=N/NC(=O)c2cccc(S(=O)(=O)Nc3ccccc3Cl)c2)o1 | -6.39% | –
37 | COc1ccccc1-n1c(SCC(=O)O)nc2c(sc(=S)n2-c2ccc(C)c(C)c2)c1=O | – | > 39 µM
38 | C[C@H](NC(=O)c1cc2c(cn1)[nH]c1ccccc12)C(=O)O | -1.98% | –
39 | CCOc1ccc2ccccc2c1/C=N/NC(=O)c1ccncc1 | -22.3% | –
